In PubChem BioAssay (EPA / NIEHS) one finds outcome and AC50 data, which are given here for 27 molecules.

The source made the active and inactive calls. How the source made its calls: active means hit-call score of the fitted dose curve at least 0.9, where 1 is the maximum; inactive means score below 0.9.

Read-out in the first assay: 3-Hydroxy-3-Methylglutaryl-CoA Synthase 2 (HMGCS2), HMGCS2 (gene 3158)
Put plainly: LTEA_HepaRG_HMGCS2: Life Technologies and Expression Analysis (LTEA) Assay for 3-Hydroxy-3-Methylglutaryl-CoA Synthase 2 (HMGCS2) using HepaRG (AID 2283504). As to conditions: mRNA level, 48 h; actives raise or lower the signal. Summed up:
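HepaRG, plated 48 h then switched to serum-free induction media; cmpd 8-pt, max 100 uM, 1/2-log, 0.5% DMSO, n=2, 48 h. HMGCS2 mRNA by Fluidigm TaqMan qRT-PCR, ACTB/GAPDH/POLR2A norm; bidirectional fit vs DMSO.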
For the molecule `CC(C)CCCCCCc1ccc(O)cc1`, the result was inactive.

`N#CSCSc1nc2ccccc2s1`: the outcome was inactive.

For `CC(=O)S[C@@H]1CC2=CC(=O)CC[C@]2(C)[C@H]2CC[C@@]3(C)[C@@H](CC[C@@]34CCC(=O)O4)[C@H]12`, the AC50 (as a rule, the midpoint of the concentration-response curve, whichever way the signal moves) is 65.7 µM (active).

As for `O=C(c1ccc(O)cc1O)c1ccc(O)cc1O`, the outcome was inactive.

As for `CCOC(=O)COc1cc(-n2ncc(C(F)(F)F)c(C)c2=O)c(F)cc1Cl`, the molecule was classed as inactive.

Take `OB(O)O`: the molecule was classed as inactive.

For the molecule `CCCCOC(=O)[C@@H](C)Oc1ccc(Oc2ccc(C(F)(F)F)cn2)cc1`, the molecule was classed as inactive.

In the case of `CC(C)(C)[C@@H](O)[C@@H](Cc1ccc(Cl)cc1)n1cncn1`, the outcome was inactive.

With `CCCN(CCC)C(=O)SCC`, the molecule was called inactive.

In the case of `CCCCOC(=O)C(C)Oc1ccc(Oc2ccc(C(F)(F)F)cn2)cc1` (stereo unspecified), the outcome was inactive.

Regarding `O=C(O)C1(C(=O)Nc2ccc(Cl)cc2Cl)CC1`, the AC50 is 81 µM (active).

For `COC(=O)c1ccc(I)cc1S(=O)(=O)NC(=O)Nc1nc(C)nc(OC)n1`, the result was inactive.

For `C=CCOC(Cn1ccnc1)c1ccc(Cl)cc1Cl` (stereo unspecified), the AC50 is 32.4 µM (active).

In the case of `C#C[C@]1(O)CC[C@H]2[C@@H]3CCC4=CC(=O)CC[C@@H]4[C@H]3CC[C@@]21CC`, the molecule was called inactive.

As to `C[C@]12C[C@H](O)[C@H]3[C@@H](CCC4=CC(=O)CC[C@@]43C)[C@@H]1CC[C@@H]2C(=O)CO`, the molecule was classed as inactive.

On to `C#CCOC(=O)[C@@H](C)Oc1ccc(Oc2ncc(Cl)cc2F)cc1`, for which the AC50 was 11.7 µM (active).

Turning to `CCCCC(CC)CN1C(=O)C2C3C=CC(C3)C2C1=O` (stereo unspecified), the AC50 was 86.3 µM (active).

In the case of `O=C(O)c1ccccc1`, the molecule was called inactive.

For the molecule `CCN(CC)C(=O)c1cccc(C)c1`, the molecule was called inactive.

For the molecule `CCCN(CCC)c1c([N+](=O)[O-])cc(C(F)(F)F)c(N)c1[N+](=O)[O-]`, the AC50 was 33.3 µM (active).

Turning to `Cc1nn(C)c(Oc2ccccc2)c1C=NOCc1ccc(C(=O)OC(C)(C)C)cc1`, the AC50 is 12.4 µM (active).

`COC(=O)c1ccccc1C(=O)O`: the molecule was classed as inactive.

`CCCOC(=O)c1ccc(C(=O)OCCC)nc1`: the molecule was called inactive.

For the molecule `CCCOC(=O)NCCCN(C)C`, the call was inactive.

Turning to `O=C(Nc1ccc([N+](=O)[O-])cc1Cl)c1cc(Cl)ccc1O`, the AC50 is 2.59 µM (active).

For the molecule `CCC(C)OC(=O)N1CCCCC1CCO` (stereo unspecified), the call was inactive.

With `S=C([S-])NCCNC(=S)[S-].[Mn+2]`, the concentration at half-maximal activity (AC50) was 5.04 µM (active).

Read-out in a further assay: Insulin Like Growth Factor 1 (IGF1), IGF1 (gene 3479)
Put plainly: LTEA_HepaRG_IGF1: Life Technologies and Expression Analysis (LTEA) Assay for Insulin Like Growth Factor 1 (IGF1) using HepaRG (AID 2283506). Particulars: mRNA level, 48 h; actives raise or lower the signal. Summed up:
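Cells are thawed, plated and cultured 48 h, then exposed in duplicate to chemical (highest 100 uM, half-log steps, 0.5% DMSO) for another 48 h. Total RNA is analysed by Fluidigm qRT-PCR for IGF1 expression relative to vehicle.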
On to `CC(C)CCCCCCc1ccc(O)cc1`, for which the molecule was classed as inactive.

As for `N#CSCSc1nc2ccccc2s1`, the AC50 is 77.2 µM (active).

As for `CC(=O)S[C@@H]1CC2=CC(=O)CC[C@]2(C)[C@H]2CC[C@@]3(C)[C@@H](CC[C@@]34CCC(=O)O4)[C@H]12`, the AC50 is 68.7 µM (active).

With `O=C(c1ccc(O)cc1O)c1ccc(O)cc1O`, the call was inactive.

Take `CCOC(=O)COc1cc(-n2ncc(C(F)(F)F)c(C)c2=O)c(F)cc1Cl`: the result was inactive.

`OB(O)O`: the molecule was called inactive.

On to `CCCCOC(=O)[C@@H](C)Oc1ccc(Oc2ccc(C(F)(F)F)cn2)cc1`, for which the molecule was classed as inactive.

In the case of `CC(C)(C)[C@@H](O)[C@@H](Cc1ccc(Cl)cc1)n1cncn1`, the result was inactive.

On to `CCCN(CCC)C(=O)SCC`, for which the result was inactive.

In the case of `CCCCOC(=O)C(C)Oc1ccc(Oc2ccc(C(F)(F)F)cn2)cc1` (stereo unspecified), the molecule was called inactive.

As to `O=C(O)C1(C(=O)Nc2ccc(Cl)cc2Cl)CC1`, the call was inactive.

For `COC(=O)c1ccc(I)cc1S(=O)(=O)NC(=O)Nc1nc(C)nc(OC)n1`, the molecule was called inactive.

In the case of `C=CCOC(Cn1ccnc1)c1ccc(Cl)cc1Cl` (stereo unspecified), the AC50 is 18.3 µM (active).

`C#C[C@]1(O)CC[C@H]2[C@@H]3CCC4=CC(=O)CC[C@@H]4[C@H]3CC[C@@]21CC`: the result was inactive.

Turning to `C[C@]12C[C@H](O)[C@H]3[C@@H](CCC4=CC(=O)CC[C@@]43C)[C@@H]1CC[C@@H]2C(=O)CO`, the result was inactive.

Take `C#CCOC(=O)[C@@H](C)Oc1ccc(Oc2ncc(Cl)cc2F)cc1`: the call was inactive.

Regarding `CCCCC(CC)CN1C(=O)C2C3C=CC(C3)C2C1=O` (stereo unspecified), the AC50 is 50 µM (active).

Take `O=C(O)c1ccccc1`: the outcome was inactive.

Consider `CCN(CC)C(=O)c1cccc(C)c1`, for which the AC50 was 13.1 µM (active).

On to `CCCN(CCC)c1c([N+](=O)[O-])cc(C(F)(F)F)c(N)c1[N+](=O)[O-]`, for which the AC50 is 22.7 µM (active).

With `Cc1nn(C)c(Oc2ccccc2)c1C=NOCc1ccc(C(=O)OC(C)(C)C)cc1`, the AC50 is 3.22 µM (active).

Take `COC(=O)c1ccccc1C(=O)O`: the molecule was classed as inactive.

On to `CCCOC(=O)c1ccc(C(=O)OCCC)nc1`, for which the result was inactive.

`CCCOC(=O)NCCCN(C)C`: the call was inactive.

For `O=C(Nc1ccc([N+](=O)[O-])cc1Cl)c1cc(Cl)ccc1O`, the AC50 is 3.59 µM (active).

Consider `CCC(C)OC(=O)N1CCCCC1CCO` (stereo unspecified), for which the call was inactive.

For the molecule `S=C([S-])NCCNC(=S)[S-].[Mn+2]`, the AC50 was 5 µM (active).

Read-out in the next assay: Intercellular Adhesion Molecule 1 (ICAM1), ICAM1 (gene 3383)
Put plainly: LTEA_HepaRG_ICAM1: Life Technologies and Expression Analysis (LTEA) Assay for Intercellular Adhesion Molecule 1 (ICAM1) using HepaRG (AID 2283507). As to conditions: mRNA level, 48 h; actives raise or lower the signal. Summed up: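 Readout is qRT-PCR mRNA level, normalized to three housekeeping genes and fitted bidirectionally against 0.5% DMSO vehicle. Human HepaRG cultures received compound for 48 h, top concentration 100 uM with half-log dilutions.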
`CC(C)CCCCCCc1ccc(O)cc1`: the molecule was classed as inactive.

Turning to `N#CSCSc1nc2ccccc2s1`, the call was inactive.

`CC(=O)S[C@@H]1CC2=CC(=O)CC[C@]2(C)[C@H]2CC[C@@]3(C)[C@@H](CC[C@@]34CCC(=O)O4)[C@H]12`: the molecule was called inactive.

On to `O=C(c1ccc(O)cc1O)c1ccc(O)cc1O`, for which the molecule was called inactive.

Regarding `CCOC(=O)COc1cc(-n2ncc(C(F)(F)F)c(C)c2=O)c(F)cc1Cl`, the result was inactive.

Consider `OB(O)O`, for which the outcome was inactive.

As for `CCCCOC(=O)[C@@H](C)Oc1ccc(Oc2ccc(C(F)(F)F)cn2)cc1`, the call was inactive.

With `CC(C)(C)[C@@H](O)[C@@H](Cc1ccc(Cl)cc1)n1cncn1`, the call was inactive.

For the molecule `CCCN(CCC)C(=O)SCC`, the result was inactive.

Take `CCCCOC(=O)C(C)Oc1ccc(Oc2ccc(C(F)(F)F)cn2)cc1` (stereo unspecified): the molecule was classed as inactive.

Regarding `O=C(O)C1(C(=O)Nc2ccc(Cl)cc2Cl)CC1`, the call was inactive.

With `COC(=O)c1ccc(I)cc1S(=O)(=O)NC(=O)Nc1nc(C)nc(OC)n1`, the result was inactive.

Consider `C=CCOC(Cn1ccnc1)c1ccc(Cl)cc1Cl` (stereo unspecified), for which the half-maximal activity concentration (AC50) was 13.2 µM (active).

In the case of `C#C[C@]1(O)CC[C@H]2[C@@H]3CCC4=CC(=O)CC[C@@H]4[C@H]3CC[C@@]21CC`, the result was inactive.

In the case of `C[C@]12C[C@H](O)[C@H]3[C@@H](CCC4=CC(=O)CC[C@@]43C)[C@@H]1CC[C@@H]2C(=O)CO`, the molecule was classed as inactive.

As for `C#CCOC(=O)[C@@H](C)Oc1ccc(Oc2ncc(Cl)cc2F)cc1`, the molecule was called inactive.

In the case of `CCCCC(CC)CN1C(=O)C2C3C=CC(C3)C2C1=O` (stereo unspecified), the call was inactive.

With `O=C(O)c1ccccc1`, the result was inactive.

On to `CCN(CC)C(=O)c1cccc(C)c1`, for which the molecule was classed as inactive.

As for `CCCN(CCC)c1c([N+](=O)[O-])cc(C(F)(F)F)c(N)c1[N+](=O)[O-]`, the molecule was classed as inactive.

As for `Cc1nn(C)c(Oc2ccccc2)c1C=NOCc1ccc(C(=O)OC(C)(C)C)cc1`, the AC50 is 16.8 µM (active).

In the case of `COC(=O)c1ccccc1C(=O)O`, the outcome was inactive.

As to `CCCOC(=O)c1ccc(C(=O)OCCC)nc1`, the result was inactive.

For `CCCOC(=O)NCCCN(C)C`, the molecule was classed as inactive.

On to `O=C(Nc1ccc([N+](=O)[O-])cc1Cl)c1cc(Cl)ccc1O`, for which the AC50 is 6.3 µM (active).

Consider `CCC(C)OC(=O)N1CCCCC1CCO` (stereo unspecified), for which the molecule was classed as inactive.

Regarding `S=C([S-])NCCNC(=S)[S-].[Mn+2]`, the AC50 is 6.29 µM (active).
